Assay results published in paper PMC7862700, “An all-to-all approach to the identification of sequence-specific readers for epigenetic DNA modifications on cytosine”.

Tests used:
Test in all cases: DAPPL (digital affinity profiling via proximity ligation, sequencing); 10 mM Tris-HCl pH 7.5, 50 mM NaCl, 1 mM DTT, 4% glycerol, room temperature, 30 min; GST-TFs on glutathione beads, 16-mer random dsDNA library, 0.1% formaldehyde crosslink after washing; high values mean tight binding
FEV = molecular target: T1, FEV (Homo sapiens, UniProt Q99581 1-238); settings: protein: recombinant; tags: N-terminal GST; dsDNA, one strand shown
T1 sequence: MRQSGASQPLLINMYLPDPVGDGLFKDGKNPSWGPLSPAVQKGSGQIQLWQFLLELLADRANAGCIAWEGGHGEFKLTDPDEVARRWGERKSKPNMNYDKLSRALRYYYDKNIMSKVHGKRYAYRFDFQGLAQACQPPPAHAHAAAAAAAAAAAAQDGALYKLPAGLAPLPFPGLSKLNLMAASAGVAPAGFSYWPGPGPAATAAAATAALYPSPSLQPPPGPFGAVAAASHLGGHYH
Procedure, shortened: (§1)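 Yeast served to express human transcription factors as GST fusions, which were then captured on glutathione beads and labelled with DNA barcodes. Pooled with a tag-only sample, they were incubated with 200 nmole of a 16-mer random double-stranded DNA library for 30 min at room temperature in Tris/NaCl/DTT/glycerol buffer, washed, crosslinked with 0.1% formaldehyde, ligated by proximity, amplified by PCR and sequenced. Dividing each hexamer's read frequency for a factor by its frequency for the tag-only sample gives the binding signal.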

ETV5 = ETV5 (Homo sapiens, UniProt P41161 1-510); settings: protein: recombinant; tags: N-terminal GST; dsDNA, one strand shown
Procedure, shortened: as §1

HSF1 = HSF1 (Homo sapiens, UniProt Q00613 1-529); settings: protein: recombinant; tags: N-terminal GST; chain copies: 3; dsDNA, one strand shown
Procedure, shortened: as §1

SPIC = molecular target: T2, SPIC (Homo sapiens, UniProt Q8N5J4 1-248); settings: protein: recombinant; tags: N-terminal GST; dsDNA, one strand shown
T2 sequence: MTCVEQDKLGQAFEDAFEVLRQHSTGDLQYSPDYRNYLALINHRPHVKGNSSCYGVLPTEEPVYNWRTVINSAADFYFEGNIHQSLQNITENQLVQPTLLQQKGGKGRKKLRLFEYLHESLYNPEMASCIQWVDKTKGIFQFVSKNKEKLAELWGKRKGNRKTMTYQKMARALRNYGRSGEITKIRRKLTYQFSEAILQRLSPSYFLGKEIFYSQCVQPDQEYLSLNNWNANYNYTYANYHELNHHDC
Procedure, shortened: as §1

ELF4 = ELF4 (Homo sapiens, UniProt Q99607 1-663); settings: protein: recombinant; tags: N-terminal GST; dsDNA, one strand shown
Procedure, shortened: as §1

ELK4 = molecular target: T3, ELK4 (Homo sapiens, UniProt P28324-2 1-405); settings: protein: recombinant; tags: N-terminal GST; dsDNA, one strand shown
T3 sequence: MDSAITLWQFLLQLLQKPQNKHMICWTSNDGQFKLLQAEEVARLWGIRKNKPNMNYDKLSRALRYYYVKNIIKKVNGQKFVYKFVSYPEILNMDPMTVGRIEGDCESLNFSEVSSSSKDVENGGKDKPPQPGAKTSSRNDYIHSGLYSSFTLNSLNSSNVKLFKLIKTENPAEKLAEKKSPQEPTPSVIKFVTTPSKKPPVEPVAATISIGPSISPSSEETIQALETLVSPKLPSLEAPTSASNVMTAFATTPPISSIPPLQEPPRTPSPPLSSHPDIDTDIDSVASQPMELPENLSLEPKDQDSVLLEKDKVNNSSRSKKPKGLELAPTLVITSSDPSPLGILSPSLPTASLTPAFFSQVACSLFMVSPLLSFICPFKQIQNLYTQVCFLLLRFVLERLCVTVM
Procedure, shortened: as §1

ETV2 = molecular target: T4, ETV2 (Homo sapiens, UniProt O00321 1-342); settings: protein: recombinant; tags: N-terminal GST; dsDNA, one strand shown
T4 sequence: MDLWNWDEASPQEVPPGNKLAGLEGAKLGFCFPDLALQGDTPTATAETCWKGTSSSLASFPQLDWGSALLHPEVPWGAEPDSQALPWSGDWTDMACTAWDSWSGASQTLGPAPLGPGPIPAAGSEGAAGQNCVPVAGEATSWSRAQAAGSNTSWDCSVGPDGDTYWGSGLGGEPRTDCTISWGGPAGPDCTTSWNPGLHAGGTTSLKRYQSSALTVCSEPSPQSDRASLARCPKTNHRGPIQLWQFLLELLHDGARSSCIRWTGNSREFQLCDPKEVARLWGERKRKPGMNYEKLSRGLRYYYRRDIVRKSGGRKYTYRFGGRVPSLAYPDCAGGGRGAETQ
Procedure, shortened: as §1

ELF3 = molecular target: T5, ELF3 (Homo sapiens, UniProt P78545 1-371); settings: protein: recombinant; tags: N-terminal GST; dsDNA, one strand shown
T5 sequence: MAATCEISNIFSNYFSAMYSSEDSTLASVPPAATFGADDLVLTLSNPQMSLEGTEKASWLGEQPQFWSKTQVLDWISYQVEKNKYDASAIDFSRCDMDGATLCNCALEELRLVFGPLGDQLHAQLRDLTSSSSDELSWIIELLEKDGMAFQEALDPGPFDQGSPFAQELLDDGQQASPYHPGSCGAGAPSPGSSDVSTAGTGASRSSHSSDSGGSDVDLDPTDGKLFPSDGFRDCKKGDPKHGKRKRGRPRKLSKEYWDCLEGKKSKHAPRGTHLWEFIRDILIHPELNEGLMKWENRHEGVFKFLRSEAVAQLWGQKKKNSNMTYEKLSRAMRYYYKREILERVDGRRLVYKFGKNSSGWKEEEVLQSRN
Procedure, shortened: as §1

CRX = CRX (Homo sapiens, UniProt O43186 1-299); settings: protein: recombinant; tags: N-terminal GST; dsDNA, one strand shown
Procedure, shortened: as §1

ETV1 = ETV1 (Homo sapiens, UniProt P50549 1-477); settings: protein: recombinant; tags: N-terminal GST; dsDNA, one strand shown
Procedure, shortened: as §1

Sequence of ETV5 (P41161 whole entry): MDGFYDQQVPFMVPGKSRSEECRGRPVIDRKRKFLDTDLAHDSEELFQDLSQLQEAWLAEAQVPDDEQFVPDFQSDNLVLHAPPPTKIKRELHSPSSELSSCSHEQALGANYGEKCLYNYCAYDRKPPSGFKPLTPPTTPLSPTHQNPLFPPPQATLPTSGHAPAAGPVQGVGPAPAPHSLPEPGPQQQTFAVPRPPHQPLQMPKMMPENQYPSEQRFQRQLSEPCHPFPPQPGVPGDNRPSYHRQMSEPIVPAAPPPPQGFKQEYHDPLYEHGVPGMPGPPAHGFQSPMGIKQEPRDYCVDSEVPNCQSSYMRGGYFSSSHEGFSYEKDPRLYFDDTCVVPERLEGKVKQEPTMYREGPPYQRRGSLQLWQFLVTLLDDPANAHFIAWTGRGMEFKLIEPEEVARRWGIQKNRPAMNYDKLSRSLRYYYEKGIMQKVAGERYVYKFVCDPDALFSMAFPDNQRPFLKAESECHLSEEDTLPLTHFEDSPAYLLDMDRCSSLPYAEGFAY
Sequence of HSF1 (Q00613 whole entry): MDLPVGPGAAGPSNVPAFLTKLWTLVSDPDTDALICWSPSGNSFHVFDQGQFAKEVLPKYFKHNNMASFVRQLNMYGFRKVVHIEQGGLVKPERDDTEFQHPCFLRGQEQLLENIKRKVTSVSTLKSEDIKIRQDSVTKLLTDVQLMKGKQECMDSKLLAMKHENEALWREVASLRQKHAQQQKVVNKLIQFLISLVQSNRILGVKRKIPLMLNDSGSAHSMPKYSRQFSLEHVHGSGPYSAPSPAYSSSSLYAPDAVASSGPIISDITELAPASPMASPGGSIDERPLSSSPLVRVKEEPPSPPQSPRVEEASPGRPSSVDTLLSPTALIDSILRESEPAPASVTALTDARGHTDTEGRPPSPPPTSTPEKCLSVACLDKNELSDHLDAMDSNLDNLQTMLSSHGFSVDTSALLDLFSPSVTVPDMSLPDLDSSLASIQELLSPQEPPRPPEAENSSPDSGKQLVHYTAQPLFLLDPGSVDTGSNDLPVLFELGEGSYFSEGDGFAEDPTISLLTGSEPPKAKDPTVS
Sequence of ELF4 (Q99607 whole entry): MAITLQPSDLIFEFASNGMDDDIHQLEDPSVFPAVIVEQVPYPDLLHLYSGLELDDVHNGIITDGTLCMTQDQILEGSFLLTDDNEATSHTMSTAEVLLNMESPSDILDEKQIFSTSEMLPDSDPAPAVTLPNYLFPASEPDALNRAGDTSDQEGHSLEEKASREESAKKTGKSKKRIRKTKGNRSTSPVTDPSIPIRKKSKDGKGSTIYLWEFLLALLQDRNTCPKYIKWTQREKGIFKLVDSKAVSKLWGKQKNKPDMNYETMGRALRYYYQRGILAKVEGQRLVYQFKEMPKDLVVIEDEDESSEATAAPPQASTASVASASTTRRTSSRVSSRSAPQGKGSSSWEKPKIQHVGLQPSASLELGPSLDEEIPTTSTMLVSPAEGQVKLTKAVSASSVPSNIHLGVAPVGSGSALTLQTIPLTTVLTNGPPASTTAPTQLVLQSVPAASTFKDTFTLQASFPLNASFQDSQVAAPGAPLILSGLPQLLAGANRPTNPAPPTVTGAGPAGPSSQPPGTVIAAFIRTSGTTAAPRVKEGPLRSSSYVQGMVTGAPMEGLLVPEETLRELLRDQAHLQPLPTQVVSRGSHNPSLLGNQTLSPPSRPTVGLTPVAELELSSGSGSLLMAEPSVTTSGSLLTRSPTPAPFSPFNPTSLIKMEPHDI
Sequence of CRX (O43186 whole entry): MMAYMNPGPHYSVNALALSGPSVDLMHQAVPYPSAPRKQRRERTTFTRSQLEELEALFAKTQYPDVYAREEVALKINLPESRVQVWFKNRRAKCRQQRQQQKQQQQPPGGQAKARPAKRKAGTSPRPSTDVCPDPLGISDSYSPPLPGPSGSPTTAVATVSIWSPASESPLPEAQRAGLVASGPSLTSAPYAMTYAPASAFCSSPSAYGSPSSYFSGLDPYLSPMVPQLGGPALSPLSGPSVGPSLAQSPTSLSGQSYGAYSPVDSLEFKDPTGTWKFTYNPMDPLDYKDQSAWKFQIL
Sequence of ETV1 (P50549 whole entry): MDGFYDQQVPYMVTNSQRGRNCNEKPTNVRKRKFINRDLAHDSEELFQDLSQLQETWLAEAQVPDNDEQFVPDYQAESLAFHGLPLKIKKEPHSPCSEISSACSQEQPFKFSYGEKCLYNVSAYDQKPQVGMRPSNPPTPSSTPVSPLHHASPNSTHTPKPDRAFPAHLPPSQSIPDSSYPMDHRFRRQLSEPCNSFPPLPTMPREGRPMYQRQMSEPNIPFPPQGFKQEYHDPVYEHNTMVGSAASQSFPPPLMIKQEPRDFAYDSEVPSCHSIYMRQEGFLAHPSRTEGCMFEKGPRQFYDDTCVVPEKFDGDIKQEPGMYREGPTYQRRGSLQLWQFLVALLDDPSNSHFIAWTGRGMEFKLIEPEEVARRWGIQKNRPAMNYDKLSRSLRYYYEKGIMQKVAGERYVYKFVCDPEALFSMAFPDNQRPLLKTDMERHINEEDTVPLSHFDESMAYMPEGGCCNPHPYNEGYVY

Sequence	binding signal (FEV)	binding signal (ETV5)	binding signal (HSF1)	binding signal (SPIC)	binding signal (ELF4)	binding signal (ELK4)	binding signal (ETV2)	binding signal (ELF3)	binding signal (CRX)	binding signal (ETV1)
TCCCAC	1.38 fold enrichment (6-mer frequency, TF over GST control)	1.37 fold enrichment (6-mer frequency, TF over GST control)	1.17 fold enrichment (6-mer frequency, TF over GST control)	1.17 fold enrichment (6-mer frequency, TF over GST control)	1.34 fold enrichment (6-mer frequency, TF over GST control)	1.34 fold enrichment (6-mer frequency, TF over GST control)	1.12 fold enrichment (6-mer frequency, TF over GST control)	1.46 fold enrichment (6-mer frequency, TF over GST control)	1.34 fold enrichment (6-mer frequency, TF over GST control)	1.34 fold enrichment (6-mer frequency, TF over GST control)
AGCTCT	1.19 fold enrichment (6-mer frequency, TF over GST control)	1.15 fold enrichment (6-mer frequency, TF over GST control)	1.25 fold enrichment (6-mer frequency, TF over GST control)	1.24 fold enrichment (6-mer frequency, TF over GST control)	1.21 fold enrichment (6-mer frequency, TF over GST control)	1.22 fold enrichment (6-mer frequency, TF over GST control)	1.14 fold enrichment (6-mer frequency, TF over GST control)	1.21 fold enrichment (6-mer frequency, TF over GST control)	1.41 fold enrichment (6-mer frequency, TF over GST control)	1.25 fold enrichment (6-mer frequency, TF over GST control)
CCGCCT	1.43 fold enrichment (6-mer frequency, TF over GST control)	1.6 fold enrichment (6-mer frequency, TF over GST control)	1.08 fold enrichment (6-mer frequency, TF over GST control)	1.61 fold enrichment (6-mer frequency, TF over GST control)	1.52 fold enrichment (6-mer frequency, TF over GST control)	1.45 fold enrichment (6-mer frequency, TF over GST control)	1.46 fold enrichment (6-mer frequency, TF over GST control)	1.35 fold enrichment (6-mer frequency, TF over GST control)	1.25 fold enrichment (6-mer frequency, TF over GST control)	1.47 fold enrichment (6-mer frequency, TF over GST control)
CCTAAG	1.14 fold enrichment (6-mer frequency, TF over GST control)	1.2 fold enrichment (6-mer frequency, TF over GST control)	1.35 fold enrichment (6-mer frequency, TF over GST control)	1.14 fold enrichment (6-mer frequency, TF over GST control)	1.26 fold enrichment (6-mer frequency, TF over GST control)	1.27 fold enrichment (6-mer frequency, TF over GST control)	1.08 fold enrichment (6-mer frequency, TF over GST control)	1.09 fold enrichment (6-mer frequency, TF over GST control)	1.85 fold enrichment (6-mer frequency, TF over GST control)	1.09 fold enrichment (6-mer frequency, TF over GST control)
ATTTCG	1.25 fold enrichment (6-mer frequency, TF over GST control)	1.26 fold enrichment (6-mer frequency, TF over GST control)	1.63 fold enrichment (6-mer frequency, TF over GST control)	1.26 fold enrichment (6-mer frequency, TF over GST control)	1.29 fold enrichment (6-mer frequency, TF over GST control)	1.49 fold enrichment (6-mer frequency, TF over GST control)	1.22 fold enrichment (6-mer frequency, TF over GST control)	1.2 fold enrichment (6-mer frequency, TF over GST control)	1.45 fold enrichment (6-mer frequency, TF over GST control)	1.34 fold enrichment (6-mer frequency, TF over GST control)
GCGACT	1.31 fold enrichment (6-mer frequency, TF over GST control)	1.28 fold enrichment (6-mer frequency, TF over GST control)	1.11 fold enrichment (6-mer frequency, TF over GST control)	1.28 fold enrichment (6-mer frequency, TF over GST control)	1.13 fold enrichment (6-mer frequency, TF over GST control)	1.28 fold enrichment (6-mer frequency, TF over GST control)	1.55 fold enrichment (6-mer frequency, TF over GST control)	1.05 fold enrichment (6-mer frequency, TF over GST control)	1.14 fold enrichment (6-mer frequency, TF over GST control)	1.22 fold enrichment (6-mer frequency, TF over GST control)
CTTCAC	1.34 fold enrichment (6-mer frequency, TF over GST control)	1.37 fold enrichment (6-mer frequency, TF over GST control)	1.18 fold enrichment (6-mer frequency, TF over GST control)	1.57 fold enrichment (6-mer frequency, TF over GST control)	1.33 fold enrichment (6-mer frequency, TF over GST control)	1.45 fold enrichment (6-mer frequency, TF over GST control)	1.43 fold enrichment (6-mer frequency, TF over GST control)	1.54 fold enrichment (6-mer frequency, TF over GST control)	1.17 fold enrichment (6-mer frequency, TF over GST control)	1.37 fold enrichment (6-mer frequency, TF over GST control)
